# Values without a mark were called inactive. Inconclusive results are not listed. Where a call stands in place of a potency, no number is given. The source made the active and inactive calls. The call rests on the fitted dose curve; in most records, active means well fitted curve in the direction sought with a large enough effect in the repeat runs; inconclusive means weak or mixed curves; inactive means no such curve, though single readings can be large; an effect the other way counts as inactive or inconclusive.
# Columns and labels:
# [1] = qHTS RealTime-Glo MT Cell Viability Assay in HEK293 cells - 40 hour (AID 1224874); settings: RealTime-Glo luminescence; max response: active compounds read low; further: nearly all actives have a fitted effect of over 50% in size; further: potency means the concentration at half of the fitted maximal effect
# How it was run: (§1)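 Tox21 screen in HEK293 using RealTime-Glo MT chemistry, with cells and reagent co-dispensed. Luminescence proportional to viable cell number was captured at intervals during 40 h compound exposure at 37 C.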
# [2] = A CellTox Green Cytotoxicity Assay to monitor cytotoxicity in HEK293 cells - 24 hour (AID 1224875); further: nearly all actives have a fitted effect of over 45% in size; further: potency means the concentration at half of the fitted maximal effect
# How it was run: (§2)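 Seeding of HEK293 cells together with cytotoxicity dye preceded a 5 h incubation at 37 C/5% CO2. Test compounds in DMSO were then added and fluorescence monitored across 40 h.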
# [3] = qHTS RealTime-Glo MT Cell Viability Assay in HepG2 cells - 32 hour (AID 1224877); further: nearly all actives have a fitted effect of over 55% in size; further: potency means the concentration at half of the fitted maximal effect
# How it was run: (§3)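 HepG2 cells were seeded at 600 cells/well together with NanoLuc luciferase and a cell-permeant prosubstrate, preincubated 5 h at 37 C/5% CO2, then pin-dosed with compounds in DMSO. Nonlytic luminescence from viable cells was read at each time point.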
# [4] = A CellTox Green Cytotoxicity Assay to monitor cytotoxicity in HepG2 cells - 24 hour (AID 1224878); further: nearly all actives have a fitted effect of over 45% in size; further: potency means the concentration at half of the fitted maximal effect
# How it was run: (§4)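 Nonlytic assay: viable cells exclude the dye, so fluorescence scales with cell death. HepG2 at 600 cells/well, compounds added after 5 h, signal read across 40 h.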
# [5] = A CellTox Green Cytotoxicity Assay to monitor cytotoxicity in HepG2 cells - 40 hour (AID 1224879); further: nearly all actives have a fitted effect of over 40% in size; further: potency means the concentration at half of the fitted maximal effect
# How it was run: as §4
# [6] = qHTS RealTime-Glo MT Cell Viability Assay in HEK293 cells - 0 hour (AID 1224880); further: nearly all actives have a fitted effect of over 45% in size; further: potency means the concentration at half of the fitted maximal effect
# How it was run: as §1
# [7] = A CellTox Green Cytotoxicity Assay to monitor cytotoxicity in HEK293 cells - 32 hour (AID 1224881); further: nearly all actives have a fitted effect of over 40% in size; further: potency means the concentration at half of the fitted maximal effect
# How it was run: as §2
# [8] = A CellTox Green Cytotoxicity Assay to monitor cytotoxicity in HepG2 cells - 0 hour (AID 1224882); further: nearly all actives have a fitted effect of over 35% in size
# How it was run: as §4
# [9] = A CellTox Green Cytotoxicity Assay to monitor cytotoxicity in HEK293 cells - 8 hour (AID 1224884); further: nearly all actives have a fitted effect of over 35% in size; further: potency means the concentration at half of the fitted maximal effect
# How it was run: as §2
# [10] = qHTS RealTime-Glo MT Cell Viability Assay in HepG2 cells - 16 hour (AID 1224885); further: nearly all actives have a fitted effect of over 50% in size; further: potency means the concentration at half of the fitted maximal effect
# How it was run: as §3
# [11] = qHTS RealTime-Glo MT Cell Viability Assay in HEK293 cells - 24 hour (AID 1224886); further: nearly all actives have a fitted effect of over 50% in size; further: potency means the concentration at half of the fitted maximal effect
# How it was run: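 HEK293 cells were seeded at 600 cells/well together with NanoLuc luciferase and cell-permeant prosubstrate, preincubated 5 h at 37 C/5% CO2, then given compound in DMSO by pintool. Luminescence from viable-cell prosubstrate reduction was read repeatedly over 40 h.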
# [12] = qHTS RealTime-Glo MT Cell Viability Assay in HEK293 cells - 8 hour (AID 1224887); further: nearly all actives have a fitted effect of over 50% in size; further: potency means the concentration at half of the fitted maximal effect
# How it was run: as §1
# [13] = A CellTox Green Cytotoxicity Assay to monitor cytotoxicity in HEK293 cells - 16 hour (AID 1224888); further: nearly all actives have a fitted effect of over 35% in size; further: potency means the concentration at half of the fitted maximal effect
# How it was run: as §2
# [14] = qHTS RealTime-Glo MT Cell Viability Assay in HepG2 cells - 0 hour (AID 1224889); further: nearly all actives have a fitted effect of over 50% in size; further: potency means the concentration at half of the fitted maximal effect
# How it was run: as §3
# [15] = A CellTox Green Cytotoxicity Assay to monitor cytotoxicity in HepG2 cells - 8 hour (AID 1224890); further: nearly all actives have a fitted effect of over 45% in size
# How it was run: as §4
# [16] = qHTS assay to identify small molecule antagonists of the estrogen receptor alpha (ER-alpha) signaling pathway using the BG1 cell line in the presence of 0.1 nM 17-beta-estradiol - cell viability counter screen (AID 1259241); further: nearly all actives have a fitted effect of over 40% in size; further: potency means the concentration at half of the fitted maximal effect
# How it was run: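 In this screen, hormone-deprived VM7Luc4E2 cells were seeded at 4,000 per well, dosed with compound and 0.1 nM estradiol final, and incubated 22 hr at 37C and 5% CO2; fluorogenic live-cell protease signal reported viability.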
# [17] = qHTS assay to identify small molecule antagonists of the androgen receptor (AR) signaling pathway using the MDA cell line in the presence of 0.5 nM R1881 - cell viability counter screen (AID 1259242); further: nearly all actives have a fitted effect of over 45% in size; further: potency means the concentration at half of the fitted maximal effect
# How it was run: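 R1881 at 0.5 nM final stimulated MDA-kb2 cells during 16 hr compound treatment at 37C. Cytotoxicity read: CellTiter-Fluor fluorescence after 30 min.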
# [18] = target: Androgen receptor (Homo sapiens) (UniProt P10275); assay: qHTS assay to identify small molecule antagonists of the androgen receptor (AR) signaling pathway using the MDA cell line in the presence of 0.5 nM R1881 (AID 1259243); further: nearly all actives have a fitted effect of over 50% in size; further: potency means the concentration at half of the fitted maximal effect
# Androgen receptor (Homo sapiens), sequence (P10275 whole entry, looked up): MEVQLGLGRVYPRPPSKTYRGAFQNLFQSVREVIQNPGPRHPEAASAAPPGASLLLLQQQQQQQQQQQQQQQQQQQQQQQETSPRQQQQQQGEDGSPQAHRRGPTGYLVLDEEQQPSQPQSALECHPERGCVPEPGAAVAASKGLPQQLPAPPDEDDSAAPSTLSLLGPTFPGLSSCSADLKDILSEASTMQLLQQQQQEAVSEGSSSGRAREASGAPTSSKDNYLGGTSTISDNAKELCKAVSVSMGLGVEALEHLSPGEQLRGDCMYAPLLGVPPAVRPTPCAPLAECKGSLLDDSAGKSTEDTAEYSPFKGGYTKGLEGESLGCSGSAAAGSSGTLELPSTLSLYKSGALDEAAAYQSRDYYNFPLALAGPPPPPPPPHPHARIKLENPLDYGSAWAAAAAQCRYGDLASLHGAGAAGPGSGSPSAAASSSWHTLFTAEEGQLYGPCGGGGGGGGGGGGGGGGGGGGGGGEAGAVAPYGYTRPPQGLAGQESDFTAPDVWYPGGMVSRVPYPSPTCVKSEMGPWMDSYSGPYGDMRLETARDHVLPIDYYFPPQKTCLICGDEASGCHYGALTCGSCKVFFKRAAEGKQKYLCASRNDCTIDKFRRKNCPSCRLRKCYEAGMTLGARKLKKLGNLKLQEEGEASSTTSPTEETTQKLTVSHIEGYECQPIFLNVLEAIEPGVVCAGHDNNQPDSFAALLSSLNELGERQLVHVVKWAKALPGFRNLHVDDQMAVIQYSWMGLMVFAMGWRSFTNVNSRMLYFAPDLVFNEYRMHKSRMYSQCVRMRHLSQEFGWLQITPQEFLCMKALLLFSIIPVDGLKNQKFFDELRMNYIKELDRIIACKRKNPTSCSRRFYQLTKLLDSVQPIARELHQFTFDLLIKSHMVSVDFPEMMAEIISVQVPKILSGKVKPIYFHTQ
# How it was run: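 We exposed MDA-kb2 cells to compounds under 0.5 nM R1881 stimulation for 16 hr at 37C and quantified MMTV-driven luciferase by luminescence.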
# [19] = A CellTox Green Cytotoxicity Assay to monitor cytotoxicity in HepG2 cells - 32 hour (AID 1224883); further: nearly all actives have a fitted effect of over 50% in size; further: potency means the concentration at half of the fitted maximal effect
# How it was run: as §4
# [20] = A CellTox Green Cytotoxicity Assay to monitor cytotoxicity in HepG2 cells - 16 hour (AID 1224876); further: nearly all actives have a fitted effect of over 45% in size; further: potency means the concentration at half of the fitted maximal effect
# How it was run: as §4
structure (smiles),measurement,setting,value
CN1CCN(C)CC1,max response,[1],7.77%
same,Potency,[2],inactive
same,Potency,[3],inactive
same,Potency,[4],inactive
same,Potency,[5],inactive
same,Potency,[6],inactive
same,Potency,[7],inactive
same,Potency,[8],inactive
same,Potency,[9],inactive
same,Potency,[10],inactive
same,Potency,[11],inactive
same,Potency,[12],inactive
same,Potency,[13],inactive
same,Potency,[14],inactive
same,Potency,[15],inactive
same,Potency,[16],inactive
same,Potency,[17],inactive
same,Potency,[18],inactive
COc1cccc(-c2ccc(/C=C\CN3CCCCCC3)cc2Cl)c1,Potency,[1],43.4 µM (active)
same,Potency,[2],48.7 µM (active)
same,Potency,[3],48.7 µM (active)
same,Potency,[4],43.4 µM (active)
same,Potency,[5],38.7 µM (active)
same,Potency,[7],43.4 µM (active)
same,Potency,[8],inactive
same,Potency,[19],38.7 µM (active)
same,Potency,[10],43.4 µM (active)
same,Potency,[11],43.4 µM (active)
same,Potency,[12],48.7 µM (active)
same,Potency,[14],inactive
same,Potency,[16],inactive
CCCCCCCCCCCCCCCCC(C(=O)O)C(O)(CC(=O)O)C(=O)O (stereo not drawn),max response,[1],-0.507%
same,Potency,[2],inactive
same,Potency,[3],inactive
same,Potency,[6],inactive
same,Potency,[7],inactive
same,Potency,[8],inactive
same,Potency,[9],inactive
same,Potency,[10],inactive
same,Potency,[11],inactive
same,Potency,[12],inactive
same,Potency,[13],inactive
same,Potency,[14],inactive
same,Potency,[15],inactive
same,Potency,[16],inactive
same,Potency,[17],inactive
same,Potency,[18],inactive
CC1=CC[C@@H](C(C)(C)O)CC1,max response,[1],4.47%
same,Potency,[2],inactive
same,Potency,[3],inactive
same,Potency,[4],inactive
same,Potency,[5],inactive
same,Potency,[6],inactive
same,Potency,[8],inactive
same,Potency,[9],inactive
same,Potency,[10],inactive
same,Potency,[11],inactive
same,Potency,[12],inactive
same,Potency,[13],inactive
same,Potency,[14],inactive
same,Potency,[15],inactive
same,Potency,[16],inactive
same,Potency,[17],inactive
same,Potency,[18],inactive
CCCC(=O)c1cc(O)c(O)cc1O,max response,[1],1.65%
same,Potency,[2],inactive
same,Potency,[3],inactive
same,Potency,[5],inactive
same,Potency,[6],inactive
same,Potency,[7],inactive
same,Potency,[9],inactive
same,Potency,[10],inactive
same,Potency,[12],inactive
same,Potency,[13],inactive
same,Potency,[14],inactive
same,Potency,[15],inactive
same,Potency,[18],inactive
NC(=O)c1ccccc1Cl,max response,[1],-1.02%
same,Potency,[2],inactive
same,Potency,[3],inactive
same,Potency,[4],inactive
same,Potency,[5],inactive
same,Potency,[6],inactive
same,Potency,[7],inactive
same,Potency,[8],inactive
same,Potency,[9],inactive
same,Potency,[10],inactive
same,Potency,[11],inactive
same,Potency,[12],inactive
same,Potency,[13],inactive
same,Potency,[14],inactive
same,Potency,[15],inactive
same,Potency,[16],inactive
same,Potency,[17],inactive
CCCCCCCCSCc1cc(C)c(O)c(CSCCCCCCCC)c1,max response,[1],-17.7%
same,Potency,[2],inactive
same,Potency,[3],inactive
same,Potency,[4],inactive
same,Potency,[5],inactive
same,Potency,[6],inactive
same,Potency,[7],inactive
same,Potency,[8],inactive
same,Potency,[9],inactive
same,Potency,[10],inactive
same,Potency,[12],9.77 µM (active)
same,Potency,[13],inactive
same,Potency,[14],inactive
same,Potency,[16],inactive
same,Potency,[17],inactive
same,Potency,[18],inactive
NCc1ccco1,max response,[1],18.6%
same,Potency,[20],inactive
same,Potency,[3],inactive
same,Potency,[4],inactive
same,Potency,[5],inactive
same,Potency,[6],inactive
same,Potency,[7],inactive
same,Potency,[8],inactive
same,Potency,[19],inactive
same,Potency,[10],inactive
same,Potency,[11],inactive
same,Potency,[12],inactive
same,Potency,[14],inactive
same,Potency,[15],inactive
same,Potency,[16],inactive
same,Potency,[17],inactive
Cc1ccc(S(=O)(=O)C(I)I)cc1,Potency,[1],8.71 µM (active)
same,Potency,[2],34.7 µM (active)
same,Potency,[3],11 µM (active)
same,Potency,[4],49 µM (active)
same,Potency,[5],24.5 µM (active)
same,Potency,[6],0.616 µM (active)
same,Potency,[7],24.5 µM (active)
same,Potency,[8],inactive
same,Potency,[9],49 µM (active)
same,Potency,[10],11 µM (active)
same,Potency,[11],12.3 µM (active)
same,Potency,[12],24.5 µM (active)
same,Potency,[13],43.6 µM (active)
same,Potency,[14],12.3 µM (active)
same,Potency,[16],77 µM (active)
same,Potency,[17],48.6 µM (active)
same,Potency,[18],15.4 µM (active)
CCC(C)(C)c1ccc(CC(C)CN2C[C@@H](C)O[C@@H](C)C2)cc1 (stereo partly drawn),max response,[1],-25.5%
same,Potency,[2],23.9 µM (active)
same,Potency,[3],inactive
same,Potency,[4],21.3 µM (active)
same,Potency,[5],23.9 µM (active)
same,Potency,[6],inactive
same,Potency,[7],23.9 µM (active)
same,Potency,[8],inactive
same,Potency,[19],21.3 µM (active)
same,Potency,[10],inactive
same,Potency,[11],inactive
same,Potency,[12],inactive
same,Potency,[13],23.9 µM (active)
same,Potency,[14],inactive
same,Potency,[16],inactive
same,Potency,[17],inactive
COc1c(Br)cc(Br)c(C)c1Br,max response,[1],1.46%
same,Potency,[2],inactive
same,Potency,[3],inactive
same,Potency,[6],inactive
same,Potency,[7],inactive
same,Potency,[8],inactive
same,Potency,[9],inactive
same,Potency,[10],inactive
same,Potency,[11],inactive
same,Potency,[12],inactive
same,Potency,[13],inactive
same,Potency,[14],inactive
same,Potency,[15],inactive
same,Potency,[16],inactive
same,Potency,[17],inactive
CC(C)=NNC(N)=S,max response,[1],3.34%
same,Potency,[2],inactive
same,Potency,[3],inactive
same,Potency,[4],inactive
same,Potency,[6],inactive
same,Potency,[7],inactive
same,Potency,[8],inactive
same,Potency,[9],inactive
same,Potency,[10],inactive
same,Potency,[11],inactive
same,Potency,[12],inactive
same,Potency,[13],inactive
same,Potency,[14],inactive
same,Potency,[16],inactive
same,Potency,[17],inactive
Cc1cc(F)ccc1-c1cc(N2CC[C@@H](O)[C@H]2CO)ncc1N(C)C(=O)C(C)(C)c1cc(C(F)(F)F)cc(C(F)(F)F)c1,Potency,[1],17.1 µM (active)
same,Potency,[20],43 µM (active)
same,Potency,[3],38.3 µM (active)
same,Potency,[4],38.3 µM (active)
same,Potency,[5],43 µM (active)
same,Potency,[8],inactive
same,Potency,[19],43 µM (active)
same,Potency,[9],inactive
same,Potency,[10],38.3 µM (active)
same,Potency,[11],17.1 µM (active)
same,Potency,[12],34.1 µM (active)
same,Potency,[14],1.71 µM (active)
same,Potency,[16],inactive
same,Potency,[17],inactive
same,Potency,[18],38 µM (active)
N#Cc1nc(Cl)c(Cl)c(Cl)c1Cl,Potency,[1],2.19 µM (active)
same,Potency,[20],49 µM (active)
same,Potency,[3],19.5 µM (active)
same,Potency,[4],49 µM (active)
same,Potency,[5],24.5 µM (active)
same,Potency,[6],inactive
same,Potency,[8],inactive
same,Potency,[9],inactive
same,Potency,[10],21.9 µM (active)
same,Potency,[11],1.95 µM (active)
same,Potency,[14],inactive
same,Potency,[15],inactive
same,Potency,[17],54.5 µM (active)
same,Potency,[18],4.86 µM (active)
